Shown are actives, neighbours in structure and some others; about 1.8% of the full set was active somewhere.
GALR2 ag: GALR2 (human) receptor agonism | O43603 | GALR2-expressing cells, agonist activation read-out | hit rate 0.48% among 140,000 | AID 803 | activation, % (test concentration not listed); in the data active means activation above about 5%, passing the limit was not always enough;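 further: 0% = vehicle buffer wells and 100% = reference agonist at full effect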
GALR2 blocker: blocks the human galanin receptor 2. O43603. hit rate 0.39% among 140,000. GALR2-expressing cells, antagonist mode. inhibition, % at 4 µM; in the data active means inhibition above about 27%;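 further: cells stimulated with galanin 1-16 at roughly its EC80; 0% = agonist challenge control and 100% = basal control without agonist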
S1P2 antag: antagonists of human S1P2 receptor | cell-based S1P2 antagonist assay, inhibition at 5 uM | hit rate 0.21% among 97,000 | O95136 | inhibition, % at 5 µM; in the data active means inhibition above about 45%;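 further: CRE beta-lactamase reporter cells expressing human S1P2 stimulated with S1P; 0% = agonist at EC80 alone and 100% = agonist plus reference antagonist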
Target sequence (O95136 whole entry, looked up): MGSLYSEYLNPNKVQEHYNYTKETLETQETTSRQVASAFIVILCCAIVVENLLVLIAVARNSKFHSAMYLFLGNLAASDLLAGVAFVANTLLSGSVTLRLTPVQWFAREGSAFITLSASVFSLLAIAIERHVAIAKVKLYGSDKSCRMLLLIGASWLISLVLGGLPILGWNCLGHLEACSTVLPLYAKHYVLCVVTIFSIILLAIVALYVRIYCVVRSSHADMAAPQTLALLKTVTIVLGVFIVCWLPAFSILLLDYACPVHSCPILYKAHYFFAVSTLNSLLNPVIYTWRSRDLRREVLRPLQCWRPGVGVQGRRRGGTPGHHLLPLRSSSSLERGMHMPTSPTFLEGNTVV
MRP resist rev: reverses drug resistance mediated by MRP; H69AR cells + 2 uM doxorubicin, CellTiter-Glo, 72 h; differential viability (reversal), % at 10 µM; AID 602; hit rate 0.04% among 85,000;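 active means viability drop by adding the cancer drug above about 55%, with treated viability meeting a 40% cutoff, limit read from the data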;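 further: viability without doxorubicin minus viability with 2 µM doxorubicin for each compound; larger differential means the compound sensitizes cells more to doxorubicin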
MRP-1 activ: activators of MRP-1. hit rate 0.61% among 140,000. H69AR cells + doxorubicin, viability rescue, CellTiter-Glo. viability increase, % at 10 µM. AID 799;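 active means viability gain under doxorubicin at or above a set limit, the compound median plus 3 SD, cut at about 4.7% in these data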;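 further: MRP-1 overexpressing cells given doxorubicin 25 µM after compound pretreatment; 18-22 h compound pretreatment then 72 h with doxorubicin before readout; 0% = doxorubicin-only wells and 100% = vehicle-treated cells without doxorubicin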
S1P2 agonist: agonists of human S1P2 receptor. O95136. S1P2-expressing cell line, agonist reporter read-out. activation, % at 4.5 µM. hit rate 0.46% among 97,000; in the data active means activation above about 16%;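 further: 0% = vehicle low control and 100% = maximal reference agonist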
An asterisk follows results filed as active; . = not tested or not shown.

SMILES | GALR2 ag | GALR2 blocker | S1P2 antag | MRP resist rev | MRP-1 activ | S1P2 agonist
COCCN=c1scc(-c2cccs2)n1/N=C/c1ccc(O)c(O)c1O | -1 | 9 | . | . | -5 | .
Cc1ccc(C(=O)N/C(=C\c2cccs2)C(=O)NCc2cccnc2)cc1 | -1 | 17 | . | . | -2 | .
COc1ccc(CNc2nc(NCc3ccc(OC)cc3)n(S(C)(=O)=O)n2)cc1 | -2 | 7 | 0 | 11 | 5.1* | -8
CCOc1ccc(Br)cc1/C=N/NC(=O)c1ccncc1 | -2 | -3 | -3 | . | -1 | -2
CCOc1cc(C(=O)CSc2nnc(CNc3ccc(Cl)cc3)o2)ccc1NC(=O)CC | 7.8* | 27 | 47* | -1 | -1 | 10
NC1=NC(=O)/C(=C/c2cn(Cc3ccccc3)c3ccccc23)S1 | 5.3* | 3 | . | . | -1 | .
COc1ccc(CNc2nc3c(c(=O)n(Cc4ccc(Br)cc4)c(=O)n3C)n2C)cc1 | -1 | -2 | 16 | 0 | 5.2* | -2
O=C(CSCc1ccccc1)Nc1ccc(F)c(F)c1 | -2 | -5 | . | . | 4.7* | .
COc1ccc(N2CCN(C(=O)CSc3nnc4c(C)cc5ccc(C)c(C)c5n34)CC2)cc1 | -1 | 19 | -12 | . | 0 | -6
CCOC(=O)N1CCN(c2nc(-c3cccc(OC)c3)cc(C(F)(F)F)n2)CC1 | -1 | -3 | 16 | 26 | 8.7* | -3
O=C(Nc1c(F)cccc1F)c1cnc(N2CCN(c3ccccn3)CC2)c2ccccc12 | -2 | 11 | 19 | -16 | 4 | -6
Cc1cc(=O)oc2c1ccc1oc(/C(=N/O)c3ccccc3)c(C)c12 | -2 | 3 | -22 | -10 | 10* | 3
COc1cc2cc(C(=O)Nc3ccccc3)c(N)nc2cc1OC | -1 | 12 | 10 | -2 | -3 | -6
COCCCn1c(N)c(-c2nc3ccccc3n2C)c2nc3ccccc3nc21 | -2 | 23 | 30 | -13 | -1 | -10
Cc1onc(-c2ccccc2)c1C(=O)OCC(=O)Nc1ccc2c(c1)OCO2 | -2 | 2 | 12 | 13 | 2 | -8
N#C/C(=N\Nc1c(Cl)cccc1Cl)C(=O)NN | -2 | 21 | 9 | . | 2 | -1
O=C(Nc1ccn(Cc2c(F)c(F)cc(F)c2F)n1)c1ccc(COc2cc(Cl)ccc2Cl)o1 | -2 | -4 | -1 | . | 3 | -4
CCOC(=O)c1ccccc1NC(=O)CSc1nc2ccccc2n1CC(=O)N1CCCC1 | 0 | 0 | -61 | -14 | -3 | 32*
CC1CCCCC1NS(=O)(=O)c1ccc(S(=O)(=O)NCc2ccncc2)cc1 (stereo not drawn) | 0 | 23 | 55* | -3 | -2 | -3
C[C@]12C=CC(=O)C=C1CC[C@H]1[C@@H]3C[C@@H](O)[C@](O)(C(=O)CO)[C@@]3(C)C[C@H](O)[C@@]12F | 0 | -10 | . | . | 5.2* | .
O=c1cc(-c2ccccc2Cl)oc2cc(O)cc(O)c12 | -2 | -1 | . | . | -2 | .
COc1ccc(C2C=C(c3ccccc3)Nc3nc(CCCO)nn32)cc1 (stereo not drawn) | 0 | 20 | 33 | -1 | -1 | -4
CC(C)(C)NC(=O)CSc1nsc(SCC(=O)NC(C)(C)C)c1C#N | -2 | 2 | 34 | 4 | 0 | -8
Cc1ccc(OCC(O)Cn2c(=N)n(Cc3ccccc3)c3ccccc32)cc1 (stereo not drawn) | -1 | 10 | 32 | 1 | -6 | -4
COc1ccccc1Cn1c(=S)[nH]c2cc(C(=O)NCCN3CCOCC3)ccc2c1=O | -1 | 4 | 16 | -20 | -3 | -9
O=C(CC(=O)N/N=C/c1ccccc1O)NCc1cccnc1 | -1 | -2 | . | . | 5.5* | .
O=C(Cc1c[nH]c2ccccc12)Nc1nc2ccccc2[nH]1 | -2 | 18 | 10 | -8 | -4 | 609*
COc1ccc(OC)c(C2C(C(N)=O)=C(C)Nc3nc(-c4cccc(Cl)c4)nn32)c1 (stereo not drawn) | -1 | 2 | -2 | -4 | -1 | -5
CC(C)Cn1c2c(c(O)c(C(=O)Nc3nccs3)c1=O)CCCC2 | -2 | 2 | 7 | -13 | 5.7* | -4
